# Reference: article PMC8384837, “Expanding the binding specificity for RNA recognition by a PUF domain”
# Substitutions are numbered along the chain they refer to.
# Columns and labels:
# Experiment in all cases: yeast three-hybrid, YBZ-1, SC-Leu-His + 0.5 mM 3-AT, 4 days
# Conditions in all cases: tags: N-Gal4 AD-HA kept; label: inside an RPR1-promoter hybrid RNA with tandem MS2 sites; ssRNA
# PUM1 PUF domain R1-KFL = PUM1 PUF domain R1-KFL (Homo sapiens, UniProt Q14671 828-1176, S863K;R864F;Q867L)
# In short: (§1)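 Repeat regions from input (SC-Leu) and selection (SC-Leu-His + 0.5 mM 3-AT) plates were PCR-amplified and Illumina-sequenced after four days of growth. The cells were strain YBZ-1 with a LexA–MS2 coat fusion and a HIS3 reporter, co-expressing Pumilio-1 PUF domain libraries and matching RNA elements from a centromeric plasmid. The interaction score is the log change in variant frequency from input to selection, taken in log2 with a pseudocount of 1 for absent variants.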
# PUM1 PUF domain R6-IFG = molecular target: T1, PUM1 PUF domain R6-IFG (Homo sapiens, UniProt Q14671 828-1176, N1043I;Y1044F;Q1047G)
# T1 sequence: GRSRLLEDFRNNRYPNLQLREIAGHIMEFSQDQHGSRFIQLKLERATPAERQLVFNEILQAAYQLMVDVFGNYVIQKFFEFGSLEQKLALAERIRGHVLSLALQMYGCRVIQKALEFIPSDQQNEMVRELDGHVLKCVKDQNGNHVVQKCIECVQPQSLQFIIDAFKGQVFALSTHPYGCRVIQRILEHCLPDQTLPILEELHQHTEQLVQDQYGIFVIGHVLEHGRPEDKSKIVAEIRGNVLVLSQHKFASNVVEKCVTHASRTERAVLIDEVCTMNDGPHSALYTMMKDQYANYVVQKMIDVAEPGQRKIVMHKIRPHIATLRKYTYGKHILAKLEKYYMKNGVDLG
# In short: as §1
# PUM1 PUF domain R6-IWG = molecular target: T2, PUM1 PUF domain R6-IWG (Homo sapiens, UniProt Q14671 828-1176, N1043I;Y1044W;Q1047G)
# T2 sequence: T1 sequence with F217W
# In short: as §1
# PUM1 PUF domain R5-SQK = PUM1 PUF domain R5-SQK (Homo sapiens, UniProt Q14671 828-1176, C1007S;R1008Q;Q1011K)
# In short: as §1
# PUM1 PUF domain R7-GCR = PUM1 PUF domain R7-GCR (Homo sapiens, UniProt Q14671 828-1176, S1079G;N1080C;E1083R)
# In short: as §1
# PUM1 PUF domain R5-KDK = PUM1 PUF domain R5-KDK (Homo sapiens, UniProt Q14671 828-1176, C1007K;R1008D;Q1011K)
# In short: as §1
# PUM1 PUF domain R8-PFR = PUM1 PUF domain R8-PFR (Homo sapiens, UniProt Q14671 828-1176, N1122P;Y1123F;Q1126R)
# In short: as §1
# PUM1 PUF domain R6-QYV = molecular target: T3, PUM1 PUF domain R6-QYV (Homo sapiens, UniProt Q14671 828-1176, N1043Q;Q1047V)
# T3 sequence: T1 sequence with I216Q, F217Y, G220V
# In short: as §1
# PUM1 PUF domain R6-KYL = molecular target: T4, PUM1 PUF domain R6-KYL (Homo sapiens, UniProt Q14671 828-1176, N1043K;Q1047L)
# T4 sequence: T1 sequence with I216K, F217Y, G220L
# In short: as §1
# PUM1 PUF domain R7-CSR = PUM1 PUF domain R7-CSR (Homo sapiens, UniProt Q14671 828-1176, S1079C;N1080S;E1083R)
# In short: as §1
sequence,measurement,setting,value
GGCUAGAACUAGUGGAUCCCCCGGCGCCCGGCGGCUCGAGCCCGGGUAAGUGUAAAUUGUCUGCAUGCCGCCGGGCGCCAUGCCUGCAGGUCGACUCUAGAAAACAUG,binding signal,PUM1 PUF domain R1-KFL,2.99 log2 enrichment (interaction score)
GGCUAGAACUAGUGGAUCCCCCGGCGCCCGGCGGCUCGAGCCCGGGUAAGUGUAAAUCGUCUGCAUGCCGCCGGGCGCCAUGCCUGCAGGUCGACUCUAGAAAACAUG,binding signal,PUM1 PUF domain R1-KFL,4.43 log2 enrichment (interaction score)
GGCUAGAACUAGUGGAUCCCCCGGCGCCCGGCGGCUCGAGCCCGGGUAAGUGAAAAUAGUCUGCAUGCCGCCGGGCGCCAUGCCUGCAGGUCGACUCUAGAAAACAUG,binding signal,PUM1 PUF domain R6-IFG,4.32 log2 enrichment (interaction score)
same,binding signal,PUM1 PUF domain R6-IWG,1.15 log2 enrichment (interaction score)
GGCUAGAACUAGUGGAUCCCCCGGCGCCCGGCGGCUCGAGCCCGGGUAAGUGUUAAUAGUCUGCAUGCCGCCGGGCGCCAUGCCUGCAGGUCGACUCUAGAAAACAUG,binding signal,PUM1 PUF domain R5-SQK,2.21 log2 enrichment (interaction score)
GGCUAGAACUAGUGGAUCCCCCGGCGCCCGGCGGCUCGAGCCCGGGUAAGUCUAAAUAGUCUGCAUGCCGCCGGGCGCCAUGCCUGCAGGUCGACUCUAGAAAACAUG,binding signal,PUM1 PUF domain R7-GCR,5.49 log2 enrichment (interaction score)
GGCUAGAACUAGUGGAUCCCCCGGCGCCCGGCGGCUCGAGCCCGGGUAAGUGUCAAUAGUCUGCAUGCCGCCGGGCGCCAUGCCUGCAGGUCGACUCUAGAAAACAUG,binding signal,PUM1 PUF domain R5-KDK,2.95 log2 enrichment (interaction score)
GGCUAGAACUAGUGGAUCCCCCGGCGCCCGGCGGCUCGAGCCCGGGUAAGCGUAAAUAGUCUGCAUGCCGCCGGGCGCCAUGCCUGCAGGUCGACUCUAGAAAACAUG,binding signal,PUM1 PUF domain R8-PFR,5.6 log2 enrichment (interaction score)
GGCUAGAACUAGUGGAUCCCCCGGCGCCCGGCGGCUCGAGCCCGGGUAAGUGUAAAUAGUCUGCAUGCCGCCGGGCGCCAUGCCUGCAGGUCGACUCUAGAAAACAUG,binding signal,PUM1 PUF domain R8-PFR,3.82 log2 enrichment (interaction score)
same,binding signal,PUM1 PUF domain R6-QYV,3.63 log2 enrichment (interaction score)
same,binding signal,PUM1 PUF domain R6-KYL,5.29 log2 enrichment (interaction score)
same,binding signal,PUM1 PUF domain R6-IWG,3.59 log2 enrichment (interaction score)
GGCUAGAACUAGUGGAUCCCCCGGCGCCCGGCGGCUCGAGCCCGGGUAAGUUUAAAUAGUCUGCAUGCCGCCGGGCGCCAUGCCUGCAGGUCGACUCUAGAAAACAUG,binding signal,PUM1 PUF domain R7-CSR,3.61 log2 enrichment (interaction score)
